The results in this text go back to PubChem BioAssay (NCI).

Test systems include HCT-15 colon; HT29 colon; SNB-75 CNS; SNB-19 CNS; U251 CNS; PC-3 prostate; SK-MEL-5 melanoma; UACC-62 melanoma; LOX IMVI melanoma; SK-MEL-28 melanoma.
Holding throughout (experiment): NCI-60 one-dose screen, 48 h (100 = growth as untreated, 0 = no growth, -100 = all killed)
Details in all cases: 10 µM unless noted

The panel holds about 83,000 compounds, 20% with a hit somewhere; the sample as a whole holds those more often.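 48-hour exposure, single concentration, 96-well plates; percent growth endpoint where 0 means no net growth. Active: below 10.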 Unmarked numbers belong to inactive results. Activity calls are given as the source filed them.

Take `COC(=O)C1=C(C(=O)Nc2cccnc2)C2OC1(C(Cc1ccccc1)Oc1ccccc1)C1OC21` (stereo not given): the growth with HCT-15 colon was 14.4%; in the test with HT29 colon, 59.1%; in the test with SNB-75 CNS, 88.7%; in the test with SNB-19 CNS, 102%; in the test with U251 CNS, 101%; in the test with PC-3 prostate it was 69.6%. Besides, the growth with SK-MEL-5 melanoma was 107%; in the test on UACC-62 melanoma it was 69.7%; in the test on LOX IMVI melanoma, 80.7%; in the test on SK-MEL-28 melanoma, -75.4% (active).
In the case of `COc1ccc2c(O)c(/C=C3\N=Nc4ccccc43)oc2c1C[C@H]1CCNC[C@H]1F`, the growth with HCT-15 colon is 33.6%; with HT29 colon it was 19.3%; in the test with SNB-75 CNS, 61.4%; in the test on SNB-19 CNS, 67.7%; in the test with U251 CNS it was 65.4%; in the test with PC-3 prostate, 40.8%. Also, the growth in the test with SK-MEL-5 melanoma is 48.3%; in the test with UACC-62 melanoma, 41.2%; with LOX IMVI melanoma it was 35%; with SK-MEL-28 melanoma, 68.3%.
In the case of `Cc1c(N2CN3C[C@H](C)N4CN(c5c(C)n(C)n(-c6ccccc6)c5=O)CN5C[C@@H](C)N(C2)C3C54)c(=O)n(-c2ccccc2)n1C` (stereo not given in full), the growth is 96.4% with HCT-15 colon; 102% with HT29 colon; 107% with SNB-75 CNS; 101% in the test with SNB-19 CNS; 105% with U251 CNS; 94.2% with PC-3 prostate. Moreover, the growth with SK-MEL-5 melanoma is 102%; in the test on UACC-62 melanoma, 96.7%; with LOX IMVI melanoma, 96%; in the test with SK-MEL-28 melanoma it was 101%.
As to `Fc1ccc(CNc2c3ccccc3nc3ccccc23)cc1`, the growth with HCT-15 colon is 17.6%; with HT29 colon, 16.1%; in the test on SNB-75 CNS it was 42.1%; with SNB-19 CNS, 32.4%; in the test on U251 CNS it was 25.9%; with PC-3 prostate it was 26.9%. Besides, the growth with SK-MEL-5 melanoma was 42.5%; with UACC-62 melanoma, 50.2%; in the test with LOX IMVI melanoma, 9.43% (active); in the test on SK-MEL-28 melanoma, 68.2%.
As for `Cc1cc(C(=O)Nc2cc(Nc3ncccc3-c3ncnc4nc[nH]c34)ccc2F)cc(C(F)(F)F)c1`, the growth was 60.1% with HCT-15 colon; 20.8% in the test with HT29 colon; 59.4% in the test on SNB-75 CNS; 74.4% with SNB-19 CNS; 57.3% in the test on U251 CNS; 72.2% in the test on PC-3 prostate. The growth with SK-MEL-5 melanoma was 29.2%; with UACC-62 melanoma, -2.36% (active); in the test with LOX IMVI melanoma, 1.22% (active); in the test with SK-MEL-28 melanoma, 10.3%.
Regarding `Cc1ccc(Nc2nc(-c3ccc(F)cc3)c(C#N)c(=O)n2C)cc1`, the growth with HCT-15 colon is 55%; in the test on HT29 colon it was 78.2%; in the test with SNB-75 CNS, 30%; with SNB-19 CNS, 56.2%; in the test on U251 CNS it was 68.2%; in the test on PC-3 prostate it was 67.9%. The growth in the test with SK-MEL-5 melanoma is 77.2%; in the test with UACC-62 melanoma it was 51.8%; in the test with LOX IMVI melanoma, 74.3%; with SK-MEL-28 melanoma, 74.1%.
Regarding `CCN1C(=O)N(CC)C2C1NN=c1s/c(=C\c3cc4ccccc4[nH]3)c(=O)n12` (stereo not given), the growth was 12% in the test on HCT-15 colon; 5.58% (active) in the test on HT29 colon; 32.1% in the test on SNB-75 CNS; 45.1% with SNB-19 CNS; 7.49% (active) in the test on U251 CNS; 13.2% with PC-3 prostate. The growth in the test with SK-MEL-5 melanoma was -5.91% (active); with UACC-62 melanoma, 22.2%; in the test on LOX IMVI melanoma, 17.4%; in the test on SK-MEL-28 melanoma, 52.2%.
On to `CC1=NN(c2ccc(Cl)cc2)CC1(C)N=O` (stereo not given), for which the growth in the test with HCT-15 colon was 27.4%; in the test with HT29 colon, 28.3%; in the test with SNB-75 CNS, 75.7%; with SNB-19 CNS, 97.9%; in the test with U251 CNS, 91.5%; in the test on PC-3 prostate it was 91.9%. Also, the growth in the test with SK-MEL-5 melanoma was 95.4%; in the test with UACC-62 melanoma it was 88.2%; with LOX IMVI melanoma it was 28.1%; in the test on SK-MEL-28 melanoma, 90.4%.
Turning to `O=C(O)CCCn1c(SCc2c(Cl)cccc2Cl)nc2ccsc2c1=O`, the growth is 30.7% in the test on HCT-15 colon; 4.21% (active) in the test with HT29 colon; -13.8% (active) with SNB-75 CNS; 31% in the test with SNB-19 CNS; 18.1% with U251 CNS; 14.5% with PC-3 prostate. Further, the growth with SK-MEL-5 melanoma is 16.8%; in the test with UACC-62 melanoma, 28.3%; in the test with LOX IMVI melanoma, 28%; with SK-MEL-28 melanoma it was 57.6%.
`COC(=O)/C=C1/SC(=Nc2cccc(Cl)c2)N(CCc2c[nH]c3ccc(O)cc23)C1=O`: the growth with HCT-15 colon is -11.6% (active); in the test on HT29 colon, 49.2%; in the test with SNB-75 CNS, 38.7%; in the test on SNB-19 CNS, 14.3%; in the test on U251 CNS it was 4.91% (active); with PC-3 prostate it was 9.39% (active). For the same molecule, the growth in the test with SK-MEL-5 melanoma was 41.4%; with UACC-62 melanoma it was 13.8%; in the test on LOX IMVI melanoma, -39.2% (active); in the test with SK-MEL-28 melanoma, 17.4%.
On to `Cn1c(=O)c2c(nc(NC3=NS(=O)(=O)c4ccccc43)n2Cc2ccccc2)n(C)c1=O`, for which the growth with HCT-15 colon was 98.4%; in the test with HT29 colon it was 111%; in the test with SNB-75 CNS it was 93.1%; in the test on SNB-19 CNS, 96.1%; in the test on U251 CNS, 104%; in the test on PC-3 prostate, 95.4%. For the same molecule, the growth in the test with SK-MEL-5 melanoma was 99.4%; with UACC-62 melanoma, 91.5%; in the test on LOX IMVI melanoma it was 95.6%; in the test with SK-MEL-28 melanoma it was 107%.
Consider `Cc1nc2sc(C(=O)Nc3ccccc3)c(N)c2cc1C(=O)/C=C/c1ccccc1`, for which the growth in the test on HCT-15 colon was -32.1% (active); with HT29 colon, -63.9% (active); with SNB-75 CNS, -14% (active); in the test with SNB-19 CNS, -40.8% (active); with U251 CNS, -71.7% (active); in the test on PC-3 prostate, 6.68% (active). In addition, the growth in the test on SK-MEL-5 melanoma is 11.7%; with UACC-62 melanoma, 0.799% (active); in the test with LOX IMVI melanoma, -80% (active); with SK-MEL-28 melanoma it was 30.9%.
Turning to `C[C@@H](CO)[C@@H]1CC[C@]2(C(=O)N3CCN(C)CC3)CC[C@]3(C)[C@H](CC[C@@H]4[C@@]5(C)CC[C@H](O)C(C)(C)[C@@H]5CC[C@]43C)[C@@H]12`, the growth in the test with HCT-15 colon was 44.3%; in the test on HT29 colon it was 17.6%; with SNB-75 CNS it was 91.4%; with SNB-19 CNS, 68.7%; in the test on U251 CNS, 24.1%; in the test on PC-3 prostate it was 64.1%. In addition, the growth in the test on SK-MEL-5 melanoma is 82.9%; in the test on UACC-62 melanoma it was 78.3%; in the test on LOX IMVI melanoma, 38.7%; in the test on SK-MEL-28 melanoma, 106%.
